The panel holds about 83,000 compounds, 20% with a hit somewhere; the sample as a whole holds those more often.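 Negative percent growth values reflect cell death: -40 means 40% of the cells present at the start died, and -100 means all died.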 Values without a mark were called inactive. Calls of active or inactive are those of the source.
system: SN12C renal; assay: NCI-60 one-dose screen, 48 h (100 = growth as untreated, 0 = no growth, -100 = all killed); conditions: 10 µM unless noted
Protocol: Growth inhibition of the SN12C human tumor cell line is measured as a screen for anti-cancer activity. Cells are grown in 96 well plates and exposed to the test compound for 48 hours. Compounds are tested at a single concentration, which is 10^-5 M for most compounds. The reported endpoint is percent growth (GI% or GIPRCNT), where numbers from 0 - 100% represent growth inhibition, and numbers from -100% - 0 represent cell death. For example, a value of 40 represents 60% growth inhibition. A value of 0 means no net growth occurred over the course of the experiment. A value of -40 indicates 40% of cells at the beginning of the experiment died by the end of the experiment. A value of -100 means all cells are dead at the end of the experiment.
NCI-60 Human Tumor Cell Lines Screen was performed using the standard one-dose NCI protocol, which is described in more detail at https://dtp.cancer.gov/discovery_development/nci-60/default.htm.
Compounds with GIPRCNT values below 10 were considered active. Activity score was based on GIPRCNT using the following formula: […]
Score is 0 for GIPRCNT values of 100 or above, 50 for GIPRCNT values of 0, and 100 for GIPRCNT values of -100.

| SMILES | growth |
| --- | --- |
| COc1cc(C2CC(c3cccc(Nc4ccncc4)c3)=NN2c2cc(Cl)cc(Cl)c2)cc(OC)c1OC (stereo not given) | 9.72% (active) |
| COc1ccc(/C(=C\c2ccccc2)C(=O)O)cc1OC | 98.4% |
| S=c1[nH]cccc1-c1nnc2n1Nc1nc3ccccc3cc1CS2 | 98.8% |
| CCCCCCCCCCCCC1CCC/C=C\CCC(=O)O1 (stereo not given) | 105% |
| CN1CCN(C(=O)OCc2nc3c(N4CCOCC4)nc(-c4ccccc4)nc3n2C)CC1 | -86.8% (active) |
| O=C(Nc1ccc2cc3ccc(NC(=O)N4CCCCCC4)cc3nc2c1)N1CCCCCC1 | -57.6% (active) |
| C=Cc1cc[n+](CCCCCCCCCCCC)cc1 | 101% |
| COc1ccc(/C=N/C2=C(C#N)C(c3ccccc3[N+](=O)[O-])c3ccc4ccccc4c3O2)cc1 (stereo not given) | 91.6% |
| COc1ccc(C2=NN(C(C)=O)C(c3cn(Cc4ccc(Cl)cc4)c4ccccc34)C2)cc1 (stereo not given) | 72.2% |
| NC(=O)c1cccc(-c2cc(C(N)=O)ccc2Cl)c1 | 50% |
| COc1ccc2nc(N=Nc3c(O)ccc4ccccc34)sc2c1 | 50.4% |
| Clc1nc(Nc2ccccc2)nc(Nc2ccccc2)n1 | 95.9% |
| CCN(CC)CCOC(COc1cc(C)cc(C)c1)COc1cc(C)cc(C)c1 | 28.8% |
| CC(=O)N1c2ccccc2NC2=C(C(=O)N(C)C2(C)C)C1C (stereo not given) | 40.7% |
| CN(C)C(=O)OCc1nc2c(N3CCOCC3)nc(-c3ccccc3)nc2n1C | -90.7% (active) |
| Fc1ccc(-n2cc(COc3ncnc4sc5c(c34)CCCC5)nn2)cc1Cl | 98.7% |
| COc1ccccc1/C=N/NC1=NC2C(N1)N(C)C(=O)N2C (stereo not given) | 100% |
| Fc1ccc(C2CC(c3cccc(Nc4ccncc4)c3)=NN2c2ccccc2)cc1 (stereo not given) | 75.8% |
| COc1ccccc1/C=C1\Oc2cc(OCCCN3CCCC3)ccc2C1=O | 86.9% |
| Cc1[nH]n(C(=O)c2ccncc2)c(=O)c1N=Nc1ccc(F)c(Cl)c1 | 102% |

| SMILES | growth |
| --- | --- |
| COc1cc(C(=O)c2cnc(-c3ccc4cc[nH]c4c3)[nH]2)cc(OC)c1OC | 20.5% |
| CC(=O)N1N=C(c2cccc(Nc3ccncc3)c2)CC1c1ccccc1 (stereo not given) | 81.7% |
| COc1ccc(-c2nc3sccn3c2/C=C/C(=O)c2cc(OC)c(OC)c(OC)c2)cc1 | 62.5% |
| COc1cc(COC(=O)CCCCC[P+](c2ccccc2)(c2ccccc2)c2ccccc2)c(OC)c2c1OCO2 | 51% |
| CS(=O)(=O)OCCN(CCOS(C)(=O)=O)c1ccc(/C=N/Nc2ccc([N+](=O)[O-])cc2[N+](=O)[O-])cc1 | 77.6% |
| COc1ccc(C(O)c2cc3c(N)c(C(=O)Nc4cccc(Br)c4C)sc3nc2C)cc1 (stereo not given) | 17.9% |
| c1ccc(CCSc2ncnc3nc[nH]c23)cc1 | 86.5% |
| CC(=O)N1c2ccccc2NC2=C(C(=O)N(Cc3ccccc3)C2(C)C)C1c1ccco1 (stereo not given) | 35.9% |
| O=C(N/N=C/c1cccc(O)c1)c1ccccc1Nc1cccc(C(F)(F)F)c1 | 93.5% |
| Clc1ccc(C2CC(c3cccc(Nc4ccncc4)c3)=NN2c2ccc(Cl)cc2)cc1 (stereo not given) | 39.6% |
| CN1C2CCC1CN(c1cnc(C(=O)Nc3cc(F)cc4cccnc34)cn1)C2 | 51.4% |
| COc1ccc(-c2nc(N/N=C/c3cccc(Br)c3)nc(N3CCOCC3)c2C#N)cc1 | 89.4% |
| NC(=O)c1cccc(-n2ccc3cc(NC(=O)Nc4cc(C(F)(F)F)cc(C(F)(F)F)c4)ccc32)n1 | 35.9% |
| N#Cc1cc(-c2nc3ccccc3s2)c(=O)n(NS(=O)(=O)c2ccc(Cl)cc2)c1N | 97.8% |
| C[C@]12C[C@H]1CC[C@]1(C)[C@@H]2CC[C@@]23C[C@H](CC[C@H]21)[C@@](O)(CO)C3 | 92% |
| CC(=O)c1cc2c(N)c(C(=O)Nc3cncc4ccccc34)sc2nc1C | 95.3% |
| CC1(C)CCCN1CCCN1c2ccccc2Sc2ccc(Cl)cc21 | 68.1% |
| CNC(=O)Nc1ccc(-c2nc(N3CCOCC3)nc3c2cnn3C2CCOCC2)cc1 | 7.06% (active) |
| CC(=O)CCSc1ccc(OC(C)=O)cc1 | 101% |
| COc1ccc(/C=C/C(=O)c2ccc(Nc3ncnc4ccccc34)cc2)cc1OC | 88.5% |

From PubChem BioAssay (NCI)
